Where “and” joins values, the source holds several entries; their conditions need not be identical. Identical values can stand only once. Unmarked numbers belong to inactive results. Inconclusive results are not listed. Calls of active or inactive are those of the source. Unless noted, calls follow the shape of the dose curve; as a rule, active = well fitted curve in the direction sought with a large enough effect; inconclusive = small, poorly fitted or top-dose-only effect, or another doubt; inactive = no such curve, though single readings can be large; an effect the other way counts as inactive or inconclusive.

For test [1], the target named is Cytochrome P450 2D6 (Homo sapiens) (UniProt P10635). Put plainly: qHTS Assay for Inhibitors and Substrates of Cytochrome P450 2D6 (AID 891). Also: nearly all actives have a fitted effect of over 60% in size. Also: potency is read from the fitted curve at half-maximal effect. The conditions noted are these: recombinant CYP2D6, luciferin-ME EGE luminescence; series mostly up to 57.1 µM. The method in brief:
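Human CYP2D6 (5 nM) with 30 uM Luciferin-ME EGE (at Km) in 100 mM KPO4, compound preincubated 10 min, then NADPH regeneration system for 60 min at room temperature. Luciferin read by luminescence; normalized to 1.43 uM quinidine.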

A further test deals with CP268. Nature of the test: qHTS profiling for inhibitors of Plasmodium falciparum proliferation (AID 504749). Also: nearly all actives have a fitted effect of over 60% in size. Also: potency is read from the fitted curve at half-maximal effect. The settings on record: P. falciparum in erythrocytes, SYBR Green DNA, 72 h; series mostly up to 28.7 µM. The method in brief:
(§1)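 Three-day growth assay of blood-stage parasites in erythrocytes (0.3% parasitemia, 2.5% hematocrit) at 37 C, 5% CO2, quantified by SYBR Green DNA staining after overnight detergent lysis.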

A further test deals with CP335. The test is described as above. The conditions noted are these: P. falciparum in erythrocytes, SYBR Green DNA, 72 h; series mostly up to 12.8 µM. The method in brief: as §1
The subject of a further test is GB4. The description is as above. The settings on record: P. falciparum in erythrocytes, SYBR Green DNA, 72 h; series mostly up to 28.7 µM. The method in brief:
as §1

The next test has as its system JCK. Described as above. The conditions noted are these: P. falciparum in erythrocytes, SYBR Green DNA, 72 h; series mostly up to 28.7 µM. The method in brief: as §1
The next test deals with PC15. The test is described as above. The settings on record: P. falciparum in erythrocytes, SYBR Green DNA, 72 h; series mostly up to 28.7 µM. The method in brief: as §1
A further test relates to W2. The test is described as above. The settings on record: P. falciparum in erythrocytes, SYBR Green DNA, 72 h; series mostly up to 12.8 µM. The gist of the method:
as §1

Test [2] deals with DNA dC->dU-editing enzyme APOBEC-3G (Homo sapiens) (UniProt Q9HC16). Put plainly: qHTS for inhibitors of Vif-A3G interactions: Validation (AID 588379). Also: 0% is about no effect. The settings on record: Vif-A3G protein interaction assay; series mostly up to 46.1 µM. The method in brief: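 HeLa cells stably expressing Vif and A3G-eYFP, 700 cells/well, incubated overnight at 37 deg C, then exposed to compound overnight at 37 deg C. Inhibition of Vif-mediated degradation read as increased yellow fluorescence (Ex 488/Em 500-530) by laser-scanning cytometry.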

A further test concerns CP260. Nature of the test: qHTS profiling for inhibitors of Plasmodium falciparum proliferation (AID 504749). Also: nearly all actives have a fitted effect of over 60% in size. Also: potency is read from the fitted curve at half-maximal effect. The settings on record: P. falciparum in erythrocytes, SYBR Green DNA, 72 h; series mostly up to 28.7 µM. The gist of the method: as §1
The next test relates to ICS. Described as above. The conditions noted are these: P. falciparum in erythrocytes, SYBR Green DNA, 72 h; series mostly up to 28.7 µM. The gist of the method: as §1
Test [3] addresses Estrogen receptor (Homo sapiens) (UniProt P03372). Put plainly: qHTS assay for small molecule antagonists of estrogen receptor alpha signaling (AID 588513; active = well fitted curve in the direction sought with a large enough effect in the signal ratio, with a control signal flat, not every such curve was filed as active; the % refers to the signal ratio; also: % is scaled to controls: 0 for no effect and ±100 for the full control effect). The conditions noted are these: ER-alpha-UAS-bla HEK293, beta-lactamase ratio, antagonist mode; series mostly up to 76.9 µM. The gist of the method:
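Antagonist-mode qHTS in ER-alpha-UAS-bla HEK 293 cells: compound titration, 0.5nM estradiol for 18 h, CCF4 fluorescence, Hill-derived IC50.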

For test [4], the target named is Peroxisome proliferator-activated receptor delta (Homo sapiens) (UniProt Q03181). Put plainly: qHTS assay for small molecule agonists of peroxisome proliferator-activated receptor delta signaling (AID 588534; calls by dose curve;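 also: 0% = DMSO basal wells and 100% = positive control agonist at 10 µM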). The conditions noted are these: HEK293T PPARdelta-UAS-bla, beta-lactamase ratio, 18 h; series mostly up to 76.7 µM. The gist of the method:
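Cell-based beta-lactamase reporter assay run in agonist mode: cells seeded and incubated 5 hrs at 37 C, compounds added and incubated 18 hrs at 37 C. CCF4 dye fluorescence read after 2 hrs at RT; EC50 and efficacy from Hill fits.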

In test [5] the target is Peroxisome proliferator-activated receptor gamma (Homo sapiens) (UniProt P37231). Put plainly: qHTS assay for small molecule antagonists of peroxisome proliferator-activated receptor gamma signaling (AID 588537; active = well fitted inhibition curve with a large enough effect in the signal ratio, with a control signal flat, not every such curve was filed as active; the % refers to the signal ratio;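 also: reporter cells co-stimulated with 50 nM rosiglitazone agonist during compound treatment; % of control where 0% means no effect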). The conditions noted are these: HEK293 PPARg-UAS-bla, beta-lactamase ratio, antagonist mode; series mostly up to 76.8 µM. The gist of the method:
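Inhibitors of agonist-stimulated UAS-bla reporter activity were sought in HEK293 cells; rosiglitazone (50 nM) defined full signal and DMSO baseline. Curves fitted to Hill model gave IC50 and efficacy.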

For test [6], the target named is Vitamin D3 receptor (Homo sapiens) (UniProt P11473). Put plainly: qHTS assay for small molecule agonists of vitamin D receptor signaling (AID 588543; calls by dose curve;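 also: 0% = DMSO basal and 100% = reference agonist control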). The conditions noted are these: HEK293T VDR-UAS-bla, beta-lactamase ratio, 16 h; series mostly up to 76.8 µM. The method in brief:
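Measured: β-lactamase reporter activity (CCF4, 405 nm excitation, 460/530 nm emission) in HEK293T VDR-UAS-bla cells after 16 h compound exposure at 37 °C. Normalization against 50 nM 1α,25-dihydroxyvitamin D3 and DMSO; Hill-fit EC50.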

The target in test [7] is Thyroid hormone receptor beta (Homo sapiens) (UniProt P10828). Nature of the test: qHTS assay for small molecule agonists of thyroid hormone receptor beta signaling (AID 588545; calls by dose curve;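 also: 0% = DMSO only and 100% = 10 nM T3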). The conditions noted are these: TR-UAS-bla GripTite HEK 293, beta-lactamase ratio, agonist mode, 18 h, percent of T3 response, DMSO as zero; series mostly up to 76.7 µM. The gist of the method: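 Beta-lactamase reporter activity under TR response element control is measured in HEK 293 cells after 18 hrs compound exposure. Signal is ratiometric CCF4 fluorescence, 460/530 nm.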

Test [8] has the same target. Nature of the test: qHTS assay for small molecule antagonists of thyroid hormone receptor beta signaling (AID 588547; active = well fitted inhibition curve with a large enough effect in the signal ratio, with a control signal flat, not every such curve was filed as active; the % refers to the signal ratio;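 also: cells stimulated with 0.4 nM T3 agonist during compound exposure; % is scaled to controls: 0 for no effect and ±100 for the full control effect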). The conditions noted are these: TR-UAS-bla HEK293, beta-lactamase ratio, antagonist mode, 18 h. The gist of the method:
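Inhibition of T3-driven (0.4nM final) beta-lactamase reporter activity was measured over 0.59 nM to 92 uM compound after 18 h at 37 C. The cells were GripTite HEK293 TR-UAS-bla in charcoal/dextran-stripped serum, with CCF4 ratio read-out and IC50 from Hill fits.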

Test [9] can be described thus: qHTS assay for small molecule agonists of the antioxidant response element (ARE) signaling pathway (AID 651741; active = well fitted activation curve with a large enough effect in the signal ratio; the % refers to the signal ratio; also: % of control where 0% means no effect). The settings on record: HepG2 ARE-bla reporter, beta-lactamase FRET ratio, 16 h; series mostly up to 96 µM. The method in brief:
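Seeding 2,000 ARE-bla HepG2 cells per well preceded a 5 h incubation at 37 C/5% CO2 and a 16 h compound exposure at 37 C. Beta-lactamase reporter activity was then quantified by fluorescence after 2 h with LiveBLAzer B/G FRET substrate.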

Test [10] in a line: qHTS assay for small molecule agonists of the antioxidant response element (ARE) signaling pathway measured by Nrf2-dependant transcriptional activity (AID 720636; active = well fitted curve in the direction sought with a large enough effect in the repeat runs; an effect the other way counts as inactive or inconclusive; also: % of control where 0% means no effect). The conditions noted are these: ARE-luc HepG2, Nrf2 luciferase reporter, 16 h; series mostly up to 92.4 µM. The gist of the method:
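Nrf2-dependent transcription read as ONE-Glo luciferase signal from ARE-luc HepG2 reporter cells after 16 hr compound treatment at 37 C, 5% CO2, in assay medium with 1% dialyzed FBS.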

Chain of Cytochrome P450 2D6 (Homo sapiens) (P10635 whole entry, looked up): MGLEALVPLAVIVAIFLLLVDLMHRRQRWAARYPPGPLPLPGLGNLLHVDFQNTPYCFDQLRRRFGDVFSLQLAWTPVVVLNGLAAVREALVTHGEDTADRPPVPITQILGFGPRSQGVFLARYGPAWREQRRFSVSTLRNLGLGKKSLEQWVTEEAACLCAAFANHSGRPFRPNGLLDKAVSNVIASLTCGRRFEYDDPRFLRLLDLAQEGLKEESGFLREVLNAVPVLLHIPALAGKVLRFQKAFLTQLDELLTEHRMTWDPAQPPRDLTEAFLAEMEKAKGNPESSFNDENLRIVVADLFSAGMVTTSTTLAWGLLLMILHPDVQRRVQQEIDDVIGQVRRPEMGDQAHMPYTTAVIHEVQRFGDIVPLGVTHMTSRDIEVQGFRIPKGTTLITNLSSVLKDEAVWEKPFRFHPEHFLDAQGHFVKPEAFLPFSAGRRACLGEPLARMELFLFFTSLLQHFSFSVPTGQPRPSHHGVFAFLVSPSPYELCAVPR
Chain of DNA dC->dU-editing enzyme APOBEC-3G (Homo sapiens) (Q9HC16 whole entry, looked up): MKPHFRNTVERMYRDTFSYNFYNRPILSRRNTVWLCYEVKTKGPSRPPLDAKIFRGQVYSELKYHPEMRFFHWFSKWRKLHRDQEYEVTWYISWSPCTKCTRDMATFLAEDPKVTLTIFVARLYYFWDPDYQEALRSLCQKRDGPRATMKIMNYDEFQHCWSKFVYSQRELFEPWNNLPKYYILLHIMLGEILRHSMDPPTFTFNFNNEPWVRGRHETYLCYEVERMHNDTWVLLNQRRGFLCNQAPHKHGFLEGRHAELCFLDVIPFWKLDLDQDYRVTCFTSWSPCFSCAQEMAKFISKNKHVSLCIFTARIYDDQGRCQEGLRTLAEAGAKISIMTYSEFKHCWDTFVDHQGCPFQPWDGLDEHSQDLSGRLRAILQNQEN
Chain of Thyroid hormone receptor beta (Homo sapiens) (P10828 whole entry, looked up): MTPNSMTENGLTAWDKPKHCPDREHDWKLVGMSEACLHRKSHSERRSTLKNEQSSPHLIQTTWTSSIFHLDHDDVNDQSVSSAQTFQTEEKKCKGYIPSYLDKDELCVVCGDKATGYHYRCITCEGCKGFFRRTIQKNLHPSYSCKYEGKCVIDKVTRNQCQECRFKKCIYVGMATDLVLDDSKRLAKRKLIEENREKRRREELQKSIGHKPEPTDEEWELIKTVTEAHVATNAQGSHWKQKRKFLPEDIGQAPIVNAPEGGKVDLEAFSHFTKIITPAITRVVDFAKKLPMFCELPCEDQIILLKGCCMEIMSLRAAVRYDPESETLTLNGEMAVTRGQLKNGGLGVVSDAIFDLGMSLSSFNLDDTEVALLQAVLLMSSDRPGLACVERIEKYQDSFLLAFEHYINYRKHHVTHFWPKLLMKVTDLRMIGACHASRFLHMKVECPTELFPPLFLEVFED
Chain of Peroxisome proliferator-activated receptor delta (Homo sapiens) (Q03181 whole entry, looked up): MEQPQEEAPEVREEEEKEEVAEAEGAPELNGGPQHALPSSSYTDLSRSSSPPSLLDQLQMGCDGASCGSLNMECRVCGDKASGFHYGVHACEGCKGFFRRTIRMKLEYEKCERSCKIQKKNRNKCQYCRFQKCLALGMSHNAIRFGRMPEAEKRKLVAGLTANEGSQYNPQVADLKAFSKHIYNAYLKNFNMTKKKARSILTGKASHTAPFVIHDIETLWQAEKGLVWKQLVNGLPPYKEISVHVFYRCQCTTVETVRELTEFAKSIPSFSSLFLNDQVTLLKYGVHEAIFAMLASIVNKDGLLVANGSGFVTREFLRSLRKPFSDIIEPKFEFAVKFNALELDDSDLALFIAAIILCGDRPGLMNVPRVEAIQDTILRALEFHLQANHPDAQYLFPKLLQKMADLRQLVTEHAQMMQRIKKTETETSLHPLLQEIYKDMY
Chain of Estrogen receptor (Homo sapiens) (P03372 whole entry, looked up): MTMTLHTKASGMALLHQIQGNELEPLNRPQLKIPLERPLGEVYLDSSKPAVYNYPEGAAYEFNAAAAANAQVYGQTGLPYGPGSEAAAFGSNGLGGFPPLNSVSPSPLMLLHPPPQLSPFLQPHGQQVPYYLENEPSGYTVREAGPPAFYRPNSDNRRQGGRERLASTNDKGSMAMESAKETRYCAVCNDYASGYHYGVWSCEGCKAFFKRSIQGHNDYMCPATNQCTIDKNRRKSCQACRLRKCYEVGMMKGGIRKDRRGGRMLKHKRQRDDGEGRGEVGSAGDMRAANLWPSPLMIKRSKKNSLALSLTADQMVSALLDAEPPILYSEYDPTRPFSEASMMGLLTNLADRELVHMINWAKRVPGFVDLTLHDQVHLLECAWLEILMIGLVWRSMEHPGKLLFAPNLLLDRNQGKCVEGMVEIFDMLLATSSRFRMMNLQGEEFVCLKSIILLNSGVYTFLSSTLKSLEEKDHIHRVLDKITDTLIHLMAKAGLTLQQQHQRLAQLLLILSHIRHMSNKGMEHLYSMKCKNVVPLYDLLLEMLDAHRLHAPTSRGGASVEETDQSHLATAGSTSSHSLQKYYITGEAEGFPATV
Chain of Vitamin D3 receptor (Homo sapiens) (P11473 whole entry, looked up): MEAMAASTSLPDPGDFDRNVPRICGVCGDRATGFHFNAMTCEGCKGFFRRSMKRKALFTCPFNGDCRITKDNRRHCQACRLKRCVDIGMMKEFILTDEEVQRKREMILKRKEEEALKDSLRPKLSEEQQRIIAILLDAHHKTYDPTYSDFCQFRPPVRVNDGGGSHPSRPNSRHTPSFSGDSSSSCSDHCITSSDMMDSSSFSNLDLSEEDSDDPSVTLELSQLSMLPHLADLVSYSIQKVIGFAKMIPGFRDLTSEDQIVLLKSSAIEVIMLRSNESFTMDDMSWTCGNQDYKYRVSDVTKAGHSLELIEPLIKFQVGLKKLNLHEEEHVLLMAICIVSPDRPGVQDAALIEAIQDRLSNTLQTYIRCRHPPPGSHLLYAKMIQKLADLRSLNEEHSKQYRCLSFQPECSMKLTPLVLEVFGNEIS
Chain of Peroxisome proliferator-activated receptor gamma (Homo sapiens) (P37231 whole entry, looked up): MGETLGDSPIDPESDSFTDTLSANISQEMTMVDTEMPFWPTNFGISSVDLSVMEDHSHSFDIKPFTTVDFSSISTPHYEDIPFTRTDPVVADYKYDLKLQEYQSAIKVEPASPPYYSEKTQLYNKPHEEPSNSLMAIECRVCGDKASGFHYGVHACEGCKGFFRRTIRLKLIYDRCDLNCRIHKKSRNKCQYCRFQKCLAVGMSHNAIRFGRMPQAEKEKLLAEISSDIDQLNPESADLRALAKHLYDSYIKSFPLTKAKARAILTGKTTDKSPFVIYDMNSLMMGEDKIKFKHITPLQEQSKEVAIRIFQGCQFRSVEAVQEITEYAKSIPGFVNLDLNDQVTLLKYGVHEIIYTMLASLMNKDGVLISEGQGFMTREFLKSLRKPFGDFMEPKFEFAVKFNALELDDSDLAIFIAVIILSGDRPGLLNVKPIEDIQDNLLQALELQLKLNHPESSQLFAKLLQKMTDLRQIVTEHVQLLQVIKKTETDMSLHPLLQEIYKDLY

For `CN1[C@@H](C[C@@H](O)c2ccccc2)CCC[C@@H]1C[C@H](O)c1ccccc1`, in test [1], the Potency is 0.631 µM (active).

With `CNc1ccc(C(=O)CC(O)CCC(C)C2OC(=O)CC(O)CC(=O)CC(O)CC(O)CC(O)CC(O)CC3(O)CC(O)C(C(=O)OC)C(CC(O[C@@H]4OC(C)C(O)C(N)C4O)/C=C/C=C/C=C/C=C/C=C/C=C/C=C/C2C)O3)cc1` (some centres not stated), the Potency result in the test with CP268, with CP335, in the test on GB4, in the test on JCK, in the test on PC15 and in the test on W2 was “inactive” throughout.

`C[C@]1(C(=O)O)CCC[C@]2(C)c3cc(O)ccc3CC[C@@H]12`: the result in test [2] was inactive.

As for `O=C1CCCC2[C@@H]3CCCN4CCC[C@@H](CN12)C34` (some centres not stated), in test [2], the call was inactive.

Take `COc1cc2c(cc1OC)[C@@]13CCN4CC5=CCOC6CC(=O)N2C1[C@H]6[C@@H]5C[C@@H]43` (some centres not stated): the Potency result in the test on CP260, in the test with CP268, with CP335, in the test on GB4, in the test with ICS and in the test on JCK was “inactive” throughout. The Potency result in the test on PC15 and in the test on W2 was “inactive” each time.

As for `O=c1ccc2cc(O[C@H]3O[C@@H](CO)[C@@H](O)[C@@H](O)[C@@H]3O)c(O)cc2o1`, the Potency result with CP260, with CP268, in the test with CP335, in the test with GB4, with ICS and in the test on JCK was “inactive” each time. In addition, the Potency result in the test with PC15 and in the test with W2 was “inactive” each time.

Take `CC1CC[C@@]2(NC1)O[C@@H]1C[C@H]3C4CC=C5C[C@@H](O)CC[C@]5(C)C4CC[C@]3(C)[C@H]1[C@@H]2C` (some centres not stated): the result in test [2] was inactive.

`C=CC1CN2CCC1CC2C(OC(=O)OCC)c1ccnc2ccc(OC)cc12` (configuration not stated): the Potency is 10 µM (active) with CP260; 9.53 µM (active) in the test with CP335; 4.78 µM (active) in the test on GB4; 3.98 µM (active) in the test on ICS; 3.98 µM (active) in the test with PC15; 2.13 µM (active) with W2.

On to `C=C[C@H]1CN2CC[C@H]1C[C@H]2c1[nH]c2ccccc2c1CCO`, for which the result in [2] was inactive.

As to `C[C@]12CCC3C(CC[C@H]4C[C@@H](O)CC[C@]34C)[C@@H]1CCC2=O` (some centres not stated), the molecule was called inactive in test [2].

Consider `CCN1C[C@@]2(COC(=O)c3ccccc3N3C(=O)CC(C)C3=O)CC[C@H](OC)[C@]34C5C[C@@H]6[C@@H](OC)C[C@@](O)(C5[C@H]6OC)[C@@](O)(C13)[C@@H](OC)C24` (some centres not stated), for which, in [2], the molecule was classed as inactive.

`CNC(=O)CSP(=S)(OC)OC`: the Potency entry in [3], in test [5] and in [9] was “inactive” throughout. Besides, the result in [4], in test [6], in [7] and in test [10] was inactive. Also, the activity change % (negative = inhibition) in test [8] was -15.4% and 6.49%.

Regarding `C=C[C@H]1CN2CCC1C[C@@H]2C(O)c1ccnc2ccccc12` (some centres not stated), the outcome in test [2] was inactive.

`c1cncc([C@H]2CCCCN2)c1`: the Potency in test [1] is 12.6 µM (active). For the same molecule, the result in test [2] was inactive.

Turning to `C[N+]1=Cc2cc3c(cc2CC1)OCO3`, the Potency in [1] was 15.8 µM (active). The outcome in [2] was inactive.

With `COc1cc2c(c(OC)c1OC)-c1ccc(O)c(=O)cc1[C@@H](NC(C)=O)CC2`, the Potency result in [1] was “inactive”.

As for `COc1cc(N)c(Cl)cc1C(=O)N[C@@H]1CN2CCC1CC2`, in test [2], the outcome was inactive. Further, the Potency entry with CP260, with CP268, with CP335, in the test with GB4, in the test with ICS and in the test with JCK was “inactive” each time. In addition, in the test on PC15, the Potency result is “inactive”.

The values are drawn from PubChem BioAssay (NCATS).
